Screening results: PubChem BioAssay, Broad Institute
Calb FLC – C. albicans growth inhibition with fluconazole, primary screen, CaCi-2 strain, Alamar Blue fluorescence. AID 1979, 2009. hit rate 0.57% among 300,000. growth inhibition, % (concentration not given with the values). C. albicans CaCi-2 (fluconazole-resistant clinical isolate) + fluconazole, 48 h;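 active = growth inhibition above about 58% in most replicates, limit read from the data, passing the limit was not always enough; inconclusive = exactly half the replicates above a set limit; inactive = most replicates below a set limit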;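 also: all wells also contain fluconazole at 8 µg/ml as a sub-toxic cotreatment; 0% = median of DMSO wells and 100% = median of geldanamycin control wells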
Beta apoptosis – inhibitors of cytokine-induced beta cell apoptosis, primary screen, luminescence | INS-1E cytokine-induced death, ATP luminescence, 48 h; percent of positive-control rescue, neutral wells zero | protection from apoptosis, % (no concentration beside the values) | hit rate 0.8% among 300,000;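 active = Every replicate reaches about 75%, or at least half do and their mean reaches it too, limit read from the data; inconclusive = At least half of replicates reach the limit but their mean does not; inactive = Under half of replicates reach the limit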;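 also: 0% = cytokine-treated negative control wells and 100% = positive control rescue; higher means more ATP so stronger rescue from cytokine killing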
PfHsp90 set2 – growth inhibition of PfHsp90-expressing yeast, primary screen, antimalarial PfHsp90 inhibitor project, S. cerevisiae, BacTiter-Glo luminescence, single point, set 2. BacTiter-Glo ATP, 48 h; yeast lacking PDR1 and PDR3 efflux regulators. inhibition, % at 9.4 µM. hit rate 0.32% among 310,000. AID 504621, 2011;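 active = every replicate shows inhibition above about 80%, whatever the replicate mean, limit read from the data; inconclusive = mean inhibition reaches the set limit but some replicate falls short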;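 also: 0% = DMSO neutral controls and 100% = 20 µM radicicol positive controls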
Shn3 inh set2 – reduction of Shn3 3'UTR firefly luciferase signal, primary screen, Schnurri-3 inhibitor project, cell-based, Clone20 osteoblasts, set 2. inhibition, % at 12.5 µM. hit rate 0.52% among 360,000. Clone20 osteoblast Shn3 3'UTR firefly luciferase, 24 h;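 active = mean inhibition of at least 75% with every replicate also reaching 75%; inconclusive = mean inhibition at least 75% but some replicate below; inactive = mean inhibition below 75%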;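 also: 0% = median of neutral control wells and 100% = pilot-screen positive control compound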
CSC inhib – cancer stem cell viability inhibitors, primary screen, luminescence | cancer stem cell-like cells viability | inhibition, % at 7.5 µM | hit rate 1.1% among 300,000 | AID 2717, 2010; in the data active = inhibition above about 75%; inconclusive = no clear call, values can overlap the other calls; tested in HMLE shEcad cells
Starred values were filed as active, the others as inactive; ? = inconclusive; . = no result shown. Hits are enriched below; roughly 2.2% of the tested compounds scored in any of these assays.

SMILES	Calb FLC	Beta apoptosis	PfHsp90 set2	Shn3 inh set2	CSC inhib
Cc1cccc(CSC(Nc2ccc(F)cc2)=C(C#N)C#N)c1	46	106*	-1	54	-26
COc1ccccc1NC(=O)C(C)OC(=O)/C(=C/c1ccccc1)NC(C)=O (stereo not given)	-5	5	18	-16	-7
O=C(NNC1=C(C(=O)C(F)(F)F)CCC1)c1cccc(O)c1	-24	-6	-19	-45	-8
CC1S/C(=N/N=C/c2cccc([N+](=O)[O-])c2)NC1=O (stereo not given)	4	4	-24	-26	88*
COc1cc(N(C)C)c([N+](=O)[O-])cc1C(=O)N1CCOCC1	5	-7	6	6	1
O=C(CCCN1C(=O)S/C(=C/C=C/c2ccccc2)C1=O)Nc1ccc(C(=O)O)cc1	-25	-8	-6	-62	5
Clc1ccc(CSc2nnnn2-c2ccc3c(c2)OCO3)c(Cl)c1	-30	0	15	0	82*
c1ccc(CSc2nnnn2-c2ccc3c(c2)OCCO3)nc1	-2	2	-47	2	2
O=C(/C=C/c1ccccc1)CCN1CCOCC1	.	.	107*	31	.
COc1ccc(Cc2nnc(N/N=C/c3ccc(Br)cc3)[nH]c2=O)cc1OC	3	6	-10	.	4
O=C1CCCN1c1ccc(S(=O)(=O)NCCOc2ccccc2)cc1	-15	2	-9	3	6
Cc1ccc(NS(=O)(=O)c2sc3ccc(Cl)cc3c2C)cc1	-10	-5	.	.	98*
O=C(CCN1Cc2ccccc2C1)c1ccc2c(c1)OCCO2	-7	-21	-1	56	?
COC(=O)c1sc(NC(=O)C2c3ccccc3Oc3ccccc32)c(C(=O)OC)c1C	4	116*	8	81	16
COc1ccc(CN(CC(=O)NCc2ccco2)C(=O)CNS(=O)(=O)c2ccc(C)cc2)cc1	-4	-3	-90	11	.
CCOc1ccc(C(Nc2cccnc2)c2cc(Cl)c3cccnc3c2O)cc1 (stereo not given)	110*	86*	106*	77	3
COC(=O)c1ccccc1NCc1cc(=O)oc2cc(O)c(O)cc12	-14	1	-10	-4	92*
COc1ccc2c(c1OC)C(=O)OC2C1c2c(cc3c(c2OC)OCO3)CCN1C (stereo not given)	3	-7	-2	0	13
CCOc1ccccc1C(=O)N1CCN(c2cccc(Cl)c2)CC1	-10	21	5	1	63
O=C(C1=NN[C@@H]2C(=O)N(Cc3ccccc3)C(=O)[C@H]12)c1ccc(F)cc1	1	.	.	2	-8
C=C1C(=O)OC2CC1C(OC(C)=O)CC(C)=CCCC(C)=CCCC2(C)O (stereo not given)	.	.	.	94*	.
CCc1ccc2oc(C(=O)NCC(c3ccc(OC)cc3)N3CCCCC3)c(C)c2c1 (stereo not given)	3	16	-8	-5	85*
C=C1C(O)[C@@H]2O[C@]3(CC[C@H](/C=C/C(C)[C@@H]4CC(C)=CC5(O[C@H](C[C@@](C)(O)CO)CCC5O)O4)O3)CC[C@H]2O[C@@H]1C(O)CC(C)[C@H]1OC2(CCCCO2)CCC1C (stereo not given in full)	.	76*	.	.	.
Cc1ccc(N/N=C(\Cc2nc3ccccc3[nH]2)c2ccccc2)cc1	.	35	-35	-9	92*
OCCOCCN1CCN(C2=Nc3ccccc3Sc3ccccc32)CC1	-21	-8	5	-2	5
SMILES	Calb FLC	Beta apoptosis	PfHsp90 set2	Shn3 inh set2	CSC inhib
CCC(C)c1ccc(NC(=S)NC2CCN(Cc3ccccc3)CC2)cc1 (stereo not given)	-5	111*	-22	22	36
O=[N+]([O-])c1ccc(Cl)c(/C=N/n2c(COc3ccccc3)n[nH]c2=S)c1	?	5	-19	2	60
C=C1C(=O)OC2C1CCC(C)C1C=CC(=O)C12C (stereo not given)	.	.	13	58	.
CCC(=O)NC(c1cccs1)c1ccc2cccnc2c1O (stereo not given)	101*	107*	114*	79	106*
CC(=O)O[C@H]1[C@H](O)[C@H](Oc2c(O)c(C)c3c4c2[C@@H](C)CC[C@@H]4[C@@H](C)C[C@H]3C=C(C)C)O[C@@H](C)[C@H]1O	.	.	118*	4	.
Cc1ccc(-n2c(O)c(C=Nc3ccccc3-c3n[nH]c(=S)[nH]c3=O)c3ccccc3c2=O)cc1C	100*	.	-18	1	.
COc1ccccc1N1CCN(C(=O)CN(C)S(=O)(=O)c2ccc(C)cc2)CC1	.	.	.	11	.
Cc1c(C(=O)NCCC#N)sc(=O)n1Cc1ccccc1F	.	.	.	-10	.
Cc1ccc(-c2sc(C(=O)NN)c(C)c2C#N)cc1	7	-1	-1	-8	17
COc1ccc(C(=O)C2CCCN(Cc3c[nH]c4ccccc34)C2)c(OC)c1 (stereo not given)	5	-1	1	0	1
CC1(C)Cc2ccccc2C(N/N=C/c2ccc([N+](=O)[O-])cc2)=N1	75*	-4	21	-30	.
O=C1NC(=O)/C(=C/c2cccc3ccccc23)S1	107*	.	-35	-6	18
CC(C)C1C(c2ccccc2)N(C)C(c2ccccc2)CC1(O)c1ccccc1 (stereo not given)	-6	45	33	-4	131*
COc1ccc(N=C2NN=C(c3ccc4c(c3)OCCO4)CS2)cc1	-10	-9	9	-21	-12
Cc1cccc2cc(CNCC3CCCO3)c(Cl)nc12 (stereo not given)	99*	-1	5	-2	-14
O=C(N/N=C/c1sc2ccccc2c1O)c1ccccc1	21	103*	100*	77	35
Cc1cc(/C=N/n2cnnc2)c(C)n1-c1ccc(Cl)cc1	-5	-10	-35	-1	-13
CSc1ccccc1OCc1cc(C(=O)N2CCN(C)C(c3ccccc3)C2)no1 (stereo not given)	2	0	135*	21	1
COc1ccc(/C=C/C(=O)NC(=S)NNC(=O)c2c(-c3ccccc3)noc2C)cc1	3	21	-1	18	5
CCOC(=O)c1sc(NC(=O)CSc2nncn2C)nc1C	-4	-3	36	-21	-7
O=C(C(=Cc1ccccc1)CN1CCCCC1)c1ccccc1	.	.	-21	95*	.
O=C(Nc1ccc2nc3n(c(=O)c2c1)CCCC3)c1ccccc1F	-2	3	13	-41	7
C/C(=N\Nc1nc(-c2ccccn2)nc2ccccc12)c1ccc(F)cc1	1	87*	3	-21	82*
O=[N+]([O-])c1ccc(S(=O)(=O)c2ccccc2)nc1	-10	106*	9	93*	102*
Cc1ccccc1C(=O)Nc1cccc(C(=O)N/N=C/c2cc(Cl)cc([N+](=O)[O-])c2O)c1	4	101*	-39	14	49
O=C(/C=C/c1ccc([N+](=O)[O-])cc1)NCCN1C(=O)S/C(=C\c2ccc(F)cc2)C1=O	-8	13	-4	-2	10
